# Screening results: PubChem BioAssay, National Center for Advancing Translational Sciences (NCATS)
# A selection: hits, their analogues and other compounds. The true share with any hit is near 11%.
# HPGD block = qHTS Assay for Inhibitors of HPGD (15-Hydroxyprostaglandin Dehydrogenase). 15-hydroxyprostaglandin dehydrogenase [NAD(+)] (Homo sapiens), P15428. purified HPGD, NADH fluorescence kinetic, PGE2 substrate. Potency, µM, for the others: at the highest dose activity change, negative = inhibition, usual class: inhibitors. actives 4.3% (n = 150,000). AID 894, 2007; active = well fitted inhibition curve with a large enough effect, not every such curve was filed as active; inconclusive = small, poorly fitted or top-dose-only effect, or another doubt; inactive = no such curve, though single readings can be large or run the other way; also: potency is read from the fitted curve at half-maximal effect; % is scaled to controls: 0 for no effect and ±100 for the full control effect
# Target sequence (P15428 whole entry, looked up): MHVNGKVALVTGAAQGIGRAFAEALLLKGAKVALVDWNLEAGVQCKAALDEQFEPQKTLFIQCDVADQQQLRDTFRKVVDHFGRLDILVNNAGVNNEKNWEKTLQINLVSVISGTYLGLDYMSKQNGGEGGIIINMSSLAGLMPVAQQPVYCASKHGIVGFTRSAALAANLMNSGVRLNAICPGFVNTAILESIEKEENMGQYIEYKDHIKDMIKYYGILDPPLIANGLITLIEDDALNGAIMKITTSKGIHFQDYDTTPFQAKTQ
#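 20 nM HPGD preincubated 15 min at room temperature with compound in 50 mM Tris-HCl pH 8, 0.01% Tween 20. Started with 1 mM NAD+ and 30 uM prostaglandin E2; NADH fluorescence (360/450 nm) read 5 times over 30-s intervals, last minus first.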
# HTT cytoprotect = qHTS Multiplex Assay to Identify Dual Action Probes in a Cell Model of Huntington: Cytoprotection (ATP). PC12 HTT-Q103 induced, cytoprotection, ATP luminescence, 40 h. Potency, µM (doses to about 56.4 µM), without a hit: cytoprotection (ATP increase), actives largely listed as activators. actives 0.14% (n = 230,000); also: potency is read from the fitted curve at half-maximal effect; % of control where 0% means no effect; nearly all actives have a fitted effect of over 45% in size
#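 PC12 cells stably carrying ecdysone-inducible Htt exon 1 (Q103)–GFP were induced with 100 nM tebufenozide (final) alongside library compounds in a dose series. Cytoprotection was scored as retained ATP by ATPlite luminescence.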
# PNC inhibitor = High Content Assay for Compounds that inhibit the Assembly of the Perinucleolar Compartment; PC3M PTB-GFP, PNC prevalence imaging, 16 h; hits give low values; activity change (PNC), negative = inhibition, % at 10 µM; actives 3.1% (n = 140,000); AID 2417, 2010;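 active = readout at or below -70, meaning at least 70% loss of cells showing the perinucleolar compartment, a nuclear body marking cancer cells; inconclusive = readout between -30 and a set limit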;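 also: plate controls were DMSO wells for no effect and camptothecin positive control wells for full effect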
#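 PC3M cells stably expressing PTB-GFP, 750–1000 cells/well, treated 16 h at 37 °C with compound (23 nl of library stock), in duplicate. After paraformaldehyde fixation and Hoechst stain, imaged at 20x; PNC prevalence scored by image analysis.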
# HTT aggregate = qHTS Multiplex Assay to Identify Dual Action Probes in a Cell Model of Huntington: Aggregate Formation (GFP); actives 1.1% (n = 220,000); Potency, µM (top dose mostly 46.1 µM), for the others: top-dose activity change, negative = inhibition, most hits filed as inhibitors; PC12 HttQ103-GFP aggregates, Acumen cytometry, 40 h; also: potency is read from the fitted curve at half-maximal effect; % is scaled to controls: 0 for no effect and ±100 for the full control effect; nearly all actives have a fitted effect of over 60% in size
#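 Steps: seed 1500 PC12 HTTQ103-GFP cells/well; add tebufenozide, 100 nM final; add compound titration; add ATPLite reagent; quantify GFP aggregates by laser scanning cytometry.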
# GoLoco inh red = qHTS Assay for Inhibitors of RGS12 GoLoco Motif Activity (Red Fluorophore); Gai1:RGS12 GoLoco peptide FP, rhodamine, 10 min; Potency, µM (doses to about 61.6 µM), for inactives: at the top dose activity, negative = inhibition, hits mostly inhibitors; actives 0.44% (n = 230,000); active = well fitted inhibition curve with a large enough effect, not every such curve was filed as active; inactive = no such curve, though single readings can be large or run the other way; also: potency is read from the fitted curve at half-maximal effect; % is scaled to controls: 0 for no effect and ±100 for the full control effect; nearly all actives have a fitted effect of over 30% in size
# ALDH1A1 inh = qHTS Assay for Inhibitors of Aldehyde Dehydrogenase 1 (ALDH1A1). actives 7.3% (n = 220,000). AID 1030, 2008. Potency, µM (doses to about 75.3 µM), without a hit: at the highest dose activity, negative = inhibition, most hits filed as inhibitors. Purified ALDH1A1, NADH fluorescence, propionaldehyde substrate. Aldehyde dehydrogenase 1A1 (Homo sapiens), P00352; active = well fitted inhibition curve with a large enough effect, not every such curve was filed as active; inconclusive = small, poorly fitted or top-dose-only effect, or another doubt; inactive = no such curve, though single readings can be large or run the other way;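 also: potency is read from the fitted curve at half-maximal effect; plate controls were no enzyme wells and a reference inhibitor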
# * = called active by the depositor; ? = inconclusive; nt = not tested or not shown; [ ] = remark or other dose. Unless noted, calls follow the shape of the dose curve; as a rule, active = well fitted curve in the direction sought with a large enough effect; inconclusive = small, poorly fitted or top-dose-only effect, or another doubt; inactive = no such curve, though single readings can be large; an effect the other way counts as inactive or inconclusive.
SMILES,HPGD block,HTT cytoprotect,PNC inhibitor,HTT aggregate,GoLoco inh red,ALDH1A1 inh
COc1cccc(NC(=S)N2CCN(c3ccc([N+](=O)[O-])cc3)CC2)c1,nt,-48.1%,nt,-17.8%,11.7%,7.94µM*
O=C(c1ccc2c(c1)OCCO2)N1CCN(c2ccc([N+](=O)[O-])cc2)CC1,nt,0.4%[10 µM],nt,-15.9%,-1.9%,14.1µM*
Cc1ccc2cccc(NC(=S)NC(=O)c3ccccc3)c2n1,-7.2%,-28.4%,-13.3,-0.2%,10.2%,?
CCN(C1CCS(=O)(=O)C1)S(=O)(=O)c1cccs1 (centres undefined),-7.8%,7.6%[0.074 µM],-106.5*,13.3%,11.5%,8.9%
CCC(=O)O[C@H](CC(=O)O)C[N+](C)(C)C,-0.8%,18.0%,nt,nt,10.7%,-5.7%
O=C1c2cccc3cc(Br)cc(c23)C(=O)N1Nc1ccc(Br)cc1,-2.9%,-17.8%[10 µM],?,22.8%,-1.4%,12.0%
FC(F)(F)c1cc(CN2CC3(CCNCC3)C2)cc(C(F)(F)F)c1,-9.1%,-44.5%,nt,nt,10.7%,-0.6%
CCC(NC(=O)CCl)c1ccc(C)cc1 (centres undefined),nt,54.2%,nt,-7.9%[9.22 µM],7.2%,8.91µM*
CCOc1ccc(N2C(=O)C3ON(c4ccccc4)C(c4cccs4)C3C2=O)cc1 (centres undefined),nt,-12.1%[10 µM],nt,-32.7%[9.22 µM],14.9%,?
Cc1ccccc1C(=O)N1CCN(c2ccc(NC(=O)c3ccco3)cc2Cl)CC1,?,-25.0%[10 µM],?,12.6µM*,-6.4%,?
O=C(Cc1cn2ccsc2n1)Nc1nc2c(s1)CN(Cc1ccccc1)CC2,-9.1%,6.0%[0.074 µM],1.8,-6.1%,10.7%,10µM*
CC(=O)c1cccc(NC(=O)COC(=O)c2cccc(N3C(=O)c4ccccc4C3=O)c2)c1,-11.7%,1.4%[10 µM],-5.6,10.2%,4.8%,14.1µM*
COC(=O)COc1cccc2c(=O)n(CC(=O)NCCc3ccccc3)ccc12,-25.2%,nt,30.5,-5.5%,2.6%,-7.2%
Cc1cc2cc(OCC(=O)O)ccc2n1C,-5.4%,4.4%[10 µM],-112.6*,6.6%,-8.0%,4.8%
Cc1cccc(Nc2nc(-c3c(C)nc4ccccn34)cs2)c1,-26.0%,-46.9%,22.7,11.2µM*,4.3%,?
Cc1[nH]n(-c2nc(-c3ccc(Cl)cc3)cs2)c(=O)c1N=Nc1ccc(O)cc1,nt,-76.2%[10 µM],nt,-16.0%[9.22 µM],50.9%,-4.7%
O=C(Nc1nnc(COc2ccc(Cl)cc2)s1)c1ccco1,nt,4.4%[10 µM],nt,-8.9%[9.22 µM],-10.4%,3.16µM*
Cc1c(Br)c([N+](=O)[O-])nn1CC(=O)Nc1ccc(C(N)=O)cc1,nt,nt,nt,nt,-2.0%,-1.1%
O=C1CC(Cc2ccccc2)C(=O)N1Cc1ccco1 (centres undefined),-13.6%,-20.2%,-9.8,24.7%,35.2%,2.82µM*
CC(C)(C)C1CCc2c(sc(NC(=O)c3cccs3)c2C(N)=O)C1 (centres undefined),?,-1.7%[1.9 µM],15.0,-3.4%,-2.6%,?
S=C(NCCc1ccccc1)NCCc1ccccc1,-1.9%,29.5%[0.074 µM],14.1,-0.6%,2.0%,-6.7%
O=C(NCc1ccco1)c1ccc(=O)oc1,nt,-4.3%,-82.9*,-11.2%,nt,0.1%
COc1ccc(OCC(=O)Nn2c(-c3ccc(OC)cc3)nc3ccccc3c2=O)cc1,-12.6%,16.0%[10 µM],?,12.6%,-5.6%,?
COCCOC(=O)C1=C(C)NC2=C(C(=O)CC(C)(C)C2)C1c1cc2c(cc1Br)OCO2 (centres undefined),-26.1%,7.2%,5.1,9.6%,5.9%,-13.6%
